TDP1 block = TDP1 (human) enzyme inhibition. Q9NUW8. recombinant TDP1, AlphaScreen DNA substrate cleavage. Potency, µM (doses to about 130 µM), for inactives: at the top dose activity change, negative = inhibition, usual class: inhibitors. hit rate 0.28% among 350,000. AID 485290; further: nearly all actives have a fitted effect of over 40% in size
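Steps: enzyme plus compound, 15 min RT; add biotin/phosphotyrosine-FITC oligonucleotide (15 nM final), react 5 min; add donor/acceptor beads (10 ug/ml final), 10 min; read AlphaScreen. Tdp1 at 1 nM final.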
PLK1 PBD inh = inhibitors of human PLK1 polo-box domain binding; Potency, µM, without a hit: max response, negative = inhibition, hits mostly inhibitors; hit rate 2.8% among 360,000; P53350; Plk1 PBD binding of FITC phosphopeptide, fluorescence polarization; further: series mostly up to about 57 µM; nearly all actives have a fitted effect of over 65% in size
Target sequence (P53350 whole entry, looked up, the tested form may be a part): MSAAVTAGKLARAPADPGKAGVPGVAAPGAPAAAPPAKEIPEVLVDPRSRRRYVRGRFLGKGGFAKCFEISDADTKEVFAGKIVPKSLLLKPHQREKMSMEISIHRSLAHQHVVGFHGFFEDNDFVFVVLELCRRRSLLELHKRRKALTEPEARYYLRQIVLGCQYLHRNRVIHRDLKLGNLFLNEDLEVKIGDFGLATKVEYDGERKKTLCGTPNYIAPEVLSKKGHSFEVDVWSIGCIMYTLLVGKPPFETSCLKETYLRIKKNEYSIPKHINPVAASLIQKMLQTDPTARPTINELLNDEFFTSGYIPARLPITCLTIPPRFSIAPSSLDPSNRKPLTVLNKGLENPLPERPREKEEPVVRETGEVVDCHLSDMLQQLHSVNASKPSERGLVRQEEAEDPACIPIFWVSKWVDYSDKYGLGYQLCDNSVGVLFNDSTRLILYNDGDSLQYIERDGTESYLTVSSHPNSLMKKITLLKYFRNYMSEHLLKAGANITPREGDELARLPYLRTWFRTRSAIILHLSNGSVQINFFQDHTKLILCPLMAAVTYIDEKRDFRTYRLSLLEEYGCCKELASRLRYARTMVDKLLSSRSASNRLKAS
VDR inh = vitamin D3 receptor (human) inhibition | P11473 | VDR-SRC2-3 peptide fluorescence polarization, 2 h | Potency, µM, for the others: max response, negative = inhibition, usual class: inhibitors | hit rate 0.93% among 400,000
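Compounds are added to VDR with labelled SRC2-3 coactivator peptide and held 2 h at room temperature. Inhibition of the VDR–peptide interaction is then read as a change in fluorescence polarization.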
DT40 TDP1 no CPT = qHTS for Inhibitors of human tyrosyl-DNA phosphodiesterase 1 (TDP1): qHTS in cells in absence of CPT | DT40 Tdp1-/- hTDP1 cells, no CPT, ATP luminescence, 48 h | Potency, µM (series often up to 46.2 µM), for the others: top-dose activity change, negative = growth inhibition, hits mostly inhibitors | hit rate 15% among 420,000 | AID 686978, 2013; further: nearly all actives have a fitted effect of over 55% in size
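Readout: luminescence from CellTiter-Glo after 30 min in the dark at RT. Cells: DT40 Tdp1-/- with stable hTDP1, 400/well. Exposure: compounds alone, ≥48 hr, 37 °C.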
KAT2A inh = blocks human GCN5L2 histone acetyltransferase. Q92830. GCN5L2 HAT assay, ThioGlo1 CoA-SH fluorescence. Potency, µM (titrated, usually from 58.9 µM), for the others: at the top dose activity change, negative = inhibition, actives largely listed as inhibitors. hit rate 0.21% among 390,000. AID 504327
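Preincubate 20nM GCN5L2 with compound 15 min, RT → add 50uM ThioGlo1 + 75uM H3(1-25) + 70uM acetyl-CoA → read fluorescence 0 and 20 min. Primary qHTS; fluorescent artifacts likely.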
TDP1 cell CPT = growth inhibition of DT40 Tdp1-/-;hTDP1 cells with camptothecin (screen for TDP1 inhibitors). chicken DT40 Tdp1-/-;hTDP1 cells + 20 nM CPT, ATP luminescence, 48 h. Potency, µM (series often up to 46.2 µM), inactives show top-dose activity change, negative = growth inhibition, actives largely listed as inhibitors. hit rate 12% among 420,000. AID 686979; further: nearly all actives have a fitted effect of over 55% in size
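Chicken DT40 Tdp1-/- cells complemented with human TDP1, 400 cells/well, exposed to compounds plus 20 nM camptothecin for at least 48 h at 37 C; viability read as ATP content by CellTiter-Glo luminescence.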
* hit, by the source's call; ? = inconclusive; nt = no result shown; [ ] = remark or other dose. A selection: hits, their analogues and other compounds. The true share with any hit is near 18%. The call rests on the fitted dose curve; in most records, active means well fitted curve in the direction sought with a large enough effect; inconclusive means small, poorly fitted or top-dose-only effect, or another doubt; inactive means no such curve, though single readings can be large; an effect the other way counts as inactive or inconclusive. On the % scale 0 is the no-effect control and ±100 the full control effect; potency means the concentration at half of the fitted maximal effect.

SMILES | TDP1 block | PLK1 PBD inh | VDR inh | DT40 TDP1 no CPT | KAT2A inh | TDP1 cell CPT
CC1=CC(=O)C=C(C)C1=NOC(=O)c1cccc([N+](=O)[O-])c1 | 1.8% | 9.47µM* | 2.8% | ? | 2.6% | 10.3µM*
O=C1/C(=C/c2ccccc2)NC(=S)N1C(c1ccccc1)c1ccccc1 | 2.0% | -1.8% | -5.0% | 5.8µM* | -2.6% | 4.61µM*
O=C(Nc1ccc(C(=O)O)cc1)Nc1ccc(F)cc1F | 2.3% | -0.8% | -13.1% | 3.0% | -1.3% | 15.6%
CCN(CC)S(=O)(=O)c1ccc(NC(=O)C2c3ccccc3Oc3ccccc32)cc1 | 8.1% | -9.7% | -13.6% | 16.4µM* | -9.7% | 23.1µM*
CNC(=O)C(=O)Nc1cc2c3c(c1)C(C)C(=O)N3CCC2 (stereo not given) | 0.6% | -13.4% | -0.4% | 0.8% | -4.9% | -0.6%
CC(=O)NCCNc1nc(NCc2cccs2)nc2ccsc12 | nt | -3.9% | nt | ? | nt | -2.9%
CSCC[C@H](NC(=O)OC(C)(C)C)C(=O)N/N=C/c1cccc2cccnc12 | 2.6% | -6.0% | -2.1% | 20.6µM* | -4.6% | 25.9µM*
O=C(Nc1ccccc1[N+](=O)[O-])C1(c2ccccc2)CCOCC1 | 7.4% | 3.3% | 3.0% | 16.4µM* | -6.4% | ?
O=C(NC(Cc1ccc(O)cc1)C(=O)O)c1ccc2c(c1)OCO2 (stereo not given) | 2.4% | 1.3% | 14.0% | 21.9% | 0.5% | 6.6%
Cc1ccccc1NC(=O)CSc1nccn1C | -1.9% | nt | 4.9% | nt | -1.1% | nt
Cc1ccc(NC(=O)C2CCCC2)cc1Cl | nt | -7.0% | -19.2% | -10.0% | nt | 14.9%
CC(NCC(=O)NC(=O)NCCC1=CCCCC1)c1ccc(S(N)(=O)=O)cc1 (stereo not given) | nt | -15.2% | 3.7% | -8.6% | nt | -18.5%
COc1ccc(-c2nnc3n(CCc4ccccc4)c(=O)c4ccccc4n23)c(OC)c1 | 2.7% | -5.0% | -19.4% | 13µM* | 0.9% | 18.4µM*
Cc1ccc(S(=O)(=O)N2CCCC2C(=O)NCCc2ccccc2)cc1 (stereo not given) | 4.9% | ? | -8.2% | 14.6µM* | 2.1% | -14.1%
Cc1cc(-c2cc(F)cc3c2OC(CNC(=O)[C@@H]2CCC(=O)N2)C3)ccc1F (stereo not given in full) | nt | nt | nt | -17.3% | nt | 1.8%[9.04 µM]
O=S(=O)(c1ccc(NC(=S)Nc2ccc3c(c2)OCO3)cc1)N1CCOCC1 | 3.5% | -30.0% | -5.7% | -29.4% | 0.6% | -15.3%
Cc1ccc(C(=O)Nc2nc(-c3ccco3)c(-c3ccco3)s2)o1 | -0.3% | -29.7% | ? | 20.6µM* | -19.3% | 8.2µM*
O=C(NC1CCCCCC1)c1ccc2c(c1)sc1nc(-c3ccc(F)cc3)cn12 | -2.6% | nt | -2.5% | 6.51µM* | -0.5% | ?
CCc1ccc2nc(N(CCN(C)C)C(=O)c3ccc4ncsc4c3)sc2c1 | 10.1% | -29.6% | 70.8µM* | -25.7% | -10.4% | 0.1%
CCCCOCCCNC(=O)C[C@@H]1C[C@@]2(C(=O)OCC)CCC=C2N(Cc2cccc3ccccc23)C1=O | nt | -6.9% | nt | 18.4µM* | nt | 20.6µM*
CCCCNC(=O)C1(C)CCN1C(=O)c1oc2ccccc2c1C (stereo not given) | nt | 6.2% | nt | ? | nt | ?
Cc1[nH]n(-c2ccccc2)c(=O)c1/C=N/NC(=O)c1ccc(O)cc1O | nt | -14.5% | -8.8% | 20.6µM* | -2.7% | ?
CCN(CC(=O)NCc1cccs1)C(=O)C(c1ccccc1)c1ccccc1 | 4.9% | -8.9% | -3.1% | -24.9% | ? | ?
COc1ccc(-c2cc(C(F)(F)F)n3nc(C(=O)Nc4ccc(Cl)cc4C(F)(F)F)cc3n2)cc1OC | 0.6% | nt | 8.6% | -5.5% | -1.3% | -9.9%
Cc1onc(-c2ccccc2Cl)c1C(=O)Oc1ccc(Br)cc1 | -9.3%[12.3 µM] | nt | -6.7% | -19.2% | 0.9% | -22.2%
SMILES | TDP1 block | PLK1 PBD inh | VDR inh | DT40 TDP1 no CPT | KAT2A inh | TDP1 cell CPT
COc1ccc(-c2nc(NC(=O)Cn3cnnn3)sc2C)cc1 | 8.3% | -4.6% | -11.9% | 6.4% | -9.1% | 9.6%
CC(C)(C)OC(=O)N1CCC(C(=O)Nc2cccc(C(=O)NCCCc3ccccc3)c2)CC1 | nt | 1.2% | 9.1% | 20.6µM* | nt | 14.6µM*
CC[C@H](C)[C@@H](CN[C@H](C)CNC)NCCC(c1ccccc1)c1ccccc1 | nt | -3.0% | -13.0% | 3.66µM* | -1.2% | 5.17µM*
COc1cc2c(c(OC)c1OC)-c1ccc(SC)c(=O)cc1C(NC=O)CC2 (stereo not given) | nt | -5.3% | ? | 0.164µM* | nt | 0.13µM*
COc1ccc(NS(=O)(=O)c2ccc(NC(=S)NC(=O)/C=C/c3ccccc3)cc2)nn1 | 4.6% | ? | -16.5% | 16.4µM* | 0.3% | 11.6µM*
Cc1cccc(NC(=O)CSc2nc3ccccc3nc2N2CCOCC2)c1C | 2.1% | nt | -15.5% | ? | 0.7% | ?
Cc1c(C(=O)NCC2CCCO2)oc2ccc3c(c12)C(=O)CC(C)(C)O3 (stereo not given) | 5.2% | -3.8% | 9.9% | ? | -13.2% | -21.6%
Cc1ccc(Cl)cc1NC(=O)c1oc2ccc(S(=O)(=O)N3CCCCCC3)cc2c1C | 2.6% | nt | 5.7% | -19.8% | -14.3% | -26.8%
Cc1cc(-c2nc3cccnc3s2)ccc1NS(=O)(=O)c1ccc2c(c1)OCCO2 | 4.3% | -17.6% | -13.6% | -26.0% | -15.6% | -21.2%
O=C(c1ccco1)N1CCC2(CC1)CN(c1ccccc1)C2 | nt | nt | ? | ? | -4.7% | ?
Cc1nc2c(-c3ccccc3)c(C)nn2c(C)c1CCC(=O)NC(C)CCc1ccco1 (stereo not given) | 3.9% | -2.5% | -9.1% | 9.2µM* | -6.2% | 11.6µM*
COc1ccc(NC(=O)c2ccco2)cc1NC(=O)c1cccc(OC(C)C)c1 | 10.4% | -0.5% | 9.6% | 11.6µM* | -28.4% | ?
Cc1cc(C)cc(NC(=O)C(NCCN2CCOCC2)c2ccccc2)c1 (stereo not given) | -7.1% | 23.8µM* | ? | ? | -7.8% | ?
C#CCOCCOCCOCCNc1nc(N2CCOCC2)nc(N2CCN(C(=O)CCCCCCCCCCNC(=O)[C@@H](CCSC)n3cc(CCO)nn3)CC2)n1 | 2.5% | -15.3% | -5.4% | ? | -4.4% | ?
Cc1nc2ccccc2n1Cc1ccccc1 | nt | -4.8% | 15.3% | ? | -6.2% | 16.4µM*
O=C1OC(c2ccccc2)(c2ccc3cc(O)ccc3c2)c2ccccc21 (stereo not given) | nt | 0.6% | -20.9% | ? | nt | 20.6µM*
CC(C)(C)c1nnc(NC(=O)c2ccc3c(c2)OCO3)s1 | 4.6% | 5.97µM* | 79.4µM* | ? | ? | ?
Cc1ccc2c(c1)C1CN(C)CCC1N2C(=S)NC(=O)c1ccc(Br)cc1 (stereo not given) | 5.0% | -34.6% | -6.5% | ? | -3.9% | 9.2µM*

From PubChem
